The panel holds about 79,000 compounds, 15% with a hit somewhere; the sample as a whole holds those more often. Active and inactive are the calls of the source. No stated cut-off is given here; in the data, active means growth inhibition above about 70%; inactive means the rest.

The text below walks through data of PubChem BioAssay (NCI).

The first experiment in a line: NCI Yeast Anticancer Drug Screen. Data for the sgs1 mgt1 strain (AID 161).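 Further: 0% = growth of cultures given vehicle only.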 The following applies: S. cerevisiae sgs1 mgt1 strain, at 50.0 µM, hits give high values. The method in brief:
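Read-out: growth inhibition vs vehicle controls. Cells: mutant yeast strain deficient in DNA damage repair.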
In the case of `CC1c2c(cc(=O)n(C)c2O)C(=O)N1Cc1ccccc1` (stereo not given), the growth inhibition is 8.7% (inactive).
Still for that read-out and setting: the figure for `Cc1cc(C)[n+]([O-])c(C)c1` is -2.75% (inactive).
The same measure, in the same setting: the figure for `Cc1cc2c(=O)cc(-c3ccc(C(F)(F)F)cc3)oc2c(C(=O)O)c1C` is -2.3% (inactive); for `CCOC(=O)C1(C(=O)OCC)C2C=CC(C2)C1C(=O)OC` (stereo not given) it is 15.8% (inactive).
Still for that read-out and setting: the figure for `CC(NC(=O)C(C)(C)C)c1ccc2c(c1)OCCO2` (stereo not given) is 6.6% (inactive).
For `CCOC(=O)/C(N=Nc1ccc(O)cc1)=C(\C)O`, the growth inhibition was 17.7% (inactive).
Consider `CCOC(=O)CCC(NC(=O)c1ccc(OCc2ccc3nc(OC)c(OC)nc3c2)cc1)C(=O)OCC` (stereo not given), for which the growth inhibition was -21.6% (inactive).
Same read-out and setting: then `Cc1cc(C)c(CSc2cc(N)nc(N)c2N)c(C)c1`, with 1.25% (inactive); and `[O-][n+]1c2ccc(Cl)cc2nc2ccc(Cl)cc21`, with -8.25% (inactive).
The same measure, in the same setting: the figure for `CCC(/C=N\NC(=O)CCCC(=O)N/N=C/C(CC)CC)CC` is -18.6% (inactive); for `O=C(Nc1ccccn1)OCCCl` it is 4.35% (inactive); for `Nc1nc(Cc2ccccc2)cs1` it is 16.1% (inactive).
As to `O=C(O)C(O)c1c[nH]c2ccccc12` (stereo not given), the growth inhibition is -26.6% (inactive).
Regarding `CC(=O)Oc1c(C)c2c(O)c3c1C1=C(OCOC1=C(C)C3=O)/C(C)=C\C(C)(O)C(O)C(C)C(O)C1C(=O)OC(C(C)C1O)C(C)(O)/C=C/C=C(C)C(=O)N2` (stereo not given), the growth inhibition is -10.4% (inactive).
On the same count and under the same terms, then `COc1ccc(CC2OCCC3c4ccccc4NC23)cc1OC` (stereo not given), with 0.7% (inactive).
The same measure, in the same setting: then `CS(=O)(=O)Nc1cccc(C(=O)NN)c1`, with -3.4% (inactive); and `O=C1c2ccccc2-c2ccc(-c3ccc4c5c(cccc35)C(=O)c3ccccc3-4)c3cccc1c23`, with -7.9% (inactive); and `CCCCCCCCCCCCCC(=O)Oc1ccc([N+](=O)[O-])cc1`, with -13.1% (inactive).
The same measure, in the same setting: the figure for `S=C=Nc1ccc(CSc2nc3ccccc3[nH]2)cc1` is 12.8% (inactive); for `CCCCCCC(=O)/C=C/c1ccc(Cl)cc1` it is -3.1% (inactive).
Regarding `Cc1n(C)nn[n+]1C`, the growth inhibition is -2.65% (inactive).
Still for that read-out and setting: the figure for `CC(=O)OC1CCC2(C)C(CCC3C2CC(OC(C)=O)C2(C)C(C(C)CCC(c4ccccc4)c4ccccc4)CCC32)C1` (stereo not given) is 1.1% (inactive); for `CCOC(=O)C(C#N)=C1CC(C)OC(C)C1` (stereo not given) it is 5.85% (inactive); for `CCCCCCCCCCCCCCCCCC(=O)c1ccc(OC)c(OC)c1` it is -31.1% (inactive).
Still for that read-out and setting: then `O=C1NC(c2ccccc2)C1N(Cc1ccccc1)Cc1ccccc1` (stereo not given), with 22.2% (inactive); and `CCOC(=O)C(CC)(C(=O)OCC)C(C)CC` (stereo not given), with 15.1% (inactive); and `CC1(C(N)=O)CCC1`, with -18.4% (inactive).
On the same count and under the same terms, then `CCSC(SCC)C(NC(C)=O)C(O)C(O)COC(=O)c1ccccc1` (stereo not given), with 17.4% (inactive); and `O=C(O)C1Cc2c([nH]c3ccccc23)C(c2ccccc2)N1` (stereo not given), with 10.8% (inactive).
Consider `O=C(Nc1ccccc1)C1CC2C=CC1C2` (stereo not given), for which the growth inhibition is 4% (inactive).
Same read-out and setting: then `CCOC(=O)c1nc2c(n(O)c1=N)CCC/C2=N\O`, with -8.8% (inactive); and `NC(=O)ON=C1CCN(Cc2ccccc2)CC1`, with 10.7% (inactive).
On the same count and under the same terms, then `O=C(O)C(O)C(O)C(O)C(O)C(O)CO.[NH-]C1CCCCC1[NH-].[Pt+2]` (stereo not given), with -30.4% (inactive); and `CC1(C)CCCCC1=O`, with 7.1% (inactive); and `O=S(=O)(c1ccc(NC(=S)N2CCOCC2)cc1)N1CCCCC1`, with -10.1% (inactive).
The same measure, in the same setting: the figure for `CCOP(=O)(OCC)C(C)(CC)NC1=NC(C(F)(F)F)(C(F)(F)F)NC(=O)N1` (stereo not given) is -3.3% (inactive).
In the case of `COc1ccc(NC(=O)CC(=O)n2nc(C)c(N=Nc3ccccc3C(=O)O)c2C)cc1`, the growth inhibition was -6.05% (inactive).
Consider `CC1(C#N)CCCC(c2ccccc2)(c2ccccc2)C1=O` (stereo not given), for which the growth inhibition is 49.2% (inactive).
The same measure, in the same setting: then `CC(=O)c1nc(C#N)c(N)o1`, with -17.7% (inactive).
The same measure, in the same setting: then `COC(=O)C(CO)NC(=O)C(CC(C)C)NC(=O)C(CC(C)C)NC(=O)OCc1ccccc1` (stereo not given), with 16.6% (inactive).

The next experiment can be described thus: NCI Yeast Anticancer Drug Screen. Data for the cln2 rad14 strain (AID 165).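 Further: 0% = growth equal to vehicle treated cultures.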 The following applies: S. cerevisiae cln2 rad14 strain, at 50.0 µM, hits give high values. The method in brief: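 Test compounds were added to cln2 rad14 yeast cultures; inhibition of growth was then determined by comparison with vehicle treatment.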
Consider `CC1c2c(cc(=O)n(C)c2O)C(=O)N1Cc1ccccc1` (stereo not given), for which the growth inhibition is -2.6% (inactive).
Still for that read-out and setting: the figure for `Cc1cc(C)[n+]([O-])c(C)c1` is -8.6% (inactive); for `Cc1cc2c(=O)cc(-c3ccc(C(F)(F)F)cc3)oc2c(C(=O)O)c1C` it is 13.1% (inactive).
In the case of `CCOC(=O)C1(C(=O)OCC)C2C=CC(C2)C1C(=O)OC` (stereo not given), the growth inhibition was -60.3% (inactive).
Same read-out and setting: then `CC(NC(=O)C(C)(C)C)c1ccc2c(c1)OCCO2` (stereo not given), with -3.7% (inactive); and `CCOC(=O)/C(N=Nc1ccc(O)cc1)=C(\C)O`, with 24.9% (inactive).
The same measure, in the same setting: the figure for `CCOC(=O)CCC(NC(=O)c1ccc(OCc2ccc3nc(OC)c(OC)nc3c2)cc1)C(=O)OCC` (stereo not given) is 5% (inactive); for `Cc1cc(C)c(CSc2cc(N)nc(N)c2N)c(C)c1` it is 5.9% (inactive); for `[O-][n+]1c2ccc(Cl)cc2nc2ccc(Cl)cc21` it is -27.4% (inactive).
Regarding `CCC(/C=N\NC(=O)CCCC(=O)N/N=C/C(CC)CC)CC`, the growth inhibition was 5.65% (inactive).
The same measure, in the same setting: the figure for `O=C(Nc1ccccn1)OCCCl` is 10.1% (inactive).
Still for that read-out and setting: the figure for `Nc1nc(Cc2ccccc2)cs1` is 7.5% (inactive).
For `O=C(O)C(O)c1c[nH]c2ccccc12` (stereo not given), the growth inhibition was -1.25% (inactive).
Consider `CC(=O)Oc1c(C)c2c(O)c3c1C1=C(OCOC1=C(C)C3=O)/C(C)=C\C(C)(O)C(O)C(C)C(O)C1C(=O)OC(C(C)C1O)C(C)(O)/C=C/C=C(C)C(=O)N2` (stereo not given), for which the growth inhibition was 8.95% (inactive).
The same measure, in the same setting: the figure for `COc1ccc(CC2OCCC3c4ccccc4NC23)cc1OC` (stereo not given) is -10.2% (inactive).
The same measure, in the same setting: the figure for `CS(=O)(=O)Nc1cccc(C(=O)NN)c1` is -11.3% (inactive); for `O=C1c2ccccc2-c2ccc(-c3ccc4c5c(cccc35)C(=O)c3ccccc3-4)c3cccc1c23` it is -0.85% (inactive).
The same measure, in the same setting: then `CCCCCCCCCCCCCC(=O)Oc1ccc([N+](=O)[O-])cc1`, with 11.2% (inactive); and `S=C=Nc1ccc(CSc2nc3ccccc3[nH]2)cc1`, with 2.4% (inactive); and `CCCCCCC(=O)/C=C/c1ccc(Cl)cc1`, with -6.5% (inactive).
With `Cc1n(C)nn[n+]1C`, the growth inhibition was -24.1% (inactive).
Still for that read-out and setting: then `CC(=O)OC1CCC2(C)C(CCC3C2CC(OC(C)=O)C2(C)C(C(C)CCC(c4ccccc4)c4ccccc4)CCC32)C1` (stereo not given), with 14.9% (inactive); and `CCOC(=O)C(C#N)=C1CC(C)OC(C)C1` (stereo not given), with -33.6% (inactive); and `CCCCCCCCCCCCCCCCCC(=O)c1ccc(OC)c(OC)c1`, with -37.5% (inactive).
The same measure, in the same setting: the figure for `O=C1NC(c2ccccc2)C1N(Cc1ccccc1)Cc1ccccc1` (stereo not given) is 11.4% (inactive); for `CCOC(=O)C(CC)(C(=O)OCC)C(C)CC` (stereo not given) it is -5.9% (inactive).
Still for that read-out and setting: then `CC1(C(N)=O)CCC1`, with -24.1% (inactive); and `CCSC(SCC)C(NC(C)=O)C(O)C(O)COC(=O)c1ccccc1` (stereo not given), with 12% (inactive).
On to `O=C(O)C1Cc2c([nH]c3ccccc23)C(c2ccccc2)N1` (stereo not given), for which the growth inhibition is -56.6% (inactive).
With `O=C(Nc1ccccc1)C1CC2C=CC1C2` (stereo not given), the growth inhibition is -3.9% (inactive).
As for `CCOC(=O)c1nc2c(n(O)c1=N)CCC/C2=N\O`, the growth inhibition was 14.2% (inactive).
On the same count and under the same terms, then `NC(=O)ON=C1CCN(Cc2ccccc2)CC1`, with 18.9% (inactive); and `O=C(O)C(O)C(O)C(O)C(O)C(O)CO.[NH-]C1CCCCC1[NH-].[Pt+2]` (stereo not given), with 7.4% (inactive).
The same measure, in the same setting: the figure for `CC1(C)CCCCC1=O` is 22.1% (inactive).
For `O=S(=O)(c1ccc(NC(=S)N2CCOCC2)cc1)N1CCCCC1`, the growth inhibition was 1.6% (inactive).
Still for that read-out and setting: then `CCOP(=O)(OCC)C(C)(CC)NC1=NC(C(F)(F)F)(C(F)(F)F)NC(=O)N1` (stereo not given), with 1% (inactive); and `COc1ccc(NC(=O)CC(=O)n2nc(C)c(N=Nc3ccccc3C(=O)O)c2C)cc1`, with -42.5% (inactive); and `CC1(C#N)CCCC(c2ccccc2)(c2ccccc2)C1=O` (stereo not given), with -9.25% (inactive).
Same read-out and setting: then `CC(=O)c1nc(C#N)c(N)o1`, with 20.8% (inactive).
In the case of `COC(=O)C(CO)NC(=O)C(CC(C)C)NC(=O)C(CC(C)C)NC(=O)OCc1ccccc1` (stereo not given), the growth inhibition is 11.6% (inactive).
